Drawing on PubChem BioAssay, this text covers growth inhibition, inhibition and outcome for 21 compounds.

The nature of assay [1]: antimalarial activity against Dd2 strain (AID 2302;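 active means growth inhibition above 50% at the single 2 µM test dose, taken to imply half-maximal potency below 2 µM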;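 further: 0% = DMSO untreated growth and 100% = chloroquine plus artemisinin killed control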). The settings on record: P. falciparum Dd2 in RBCs, LDH growth readout, 72 h; at 2 µM; hits give high values.
The nature of assay [2]: HepG2 cytotoxicity, primary screen, cytotoxicity control for P. falciparum antimalarial project, cell-based, ATP luminescence (AID 2303;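 active means inhibition above 50%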;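 further: 0% = DMSO wells and 100% = digitonin-killed cells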). Particulars: HepG2 viability, 24-48 h, at 10 µM, hits give high values.
Assay [3] has as its target L-lactate dehydrogenase (Plasmodium falciparum (isolate CDC / Honduras)) (UniProt Q27743). Put plainly: PfLDH activity inhibition – cell lysate, 3D7 strain, counter-screen for P. falciparum growth inhibition project (AID 2304).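 Further: 0% = vehicle and 100% = reference inhibitor.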 Particulars: P. falciparum 3D7 crude extract, LDH APAD/NBT absorbance; at 2 µM; hits give high values.
A short description of assay [4]: inhibition of 3D7 malaria parasite growth – strain 3D7 (AID 2306).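 Further: 0% = DMSO wells and 100% = chloroquine plus artemisinin control wells.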 Particulars: P. falciparum 3D7 erythrocytic growth, LDH absorbance, 72 h; at 2 µM; hits give high values.
Assay [5] deals with Calcium-dependent protein kinase 1 (Plasmodium falciparum (isolate 3D7)) (UniProt P62344). Put plainly: PfCDPK1 kinase inhibitors, biochemical, TCAMS library (AID 1159585; cut-off not given, nearly all actives have IC50 up to about 0.98 µM;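 further: inhibitors leave more ATP so luminescence rises with inhibition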). The settings on record: recombinant PfCDPK1, Kinase-Glo ATP depletion luminescence. On the technique in general: In Kinase-Glo more light means more ATP remaining.
Assay [6] deals with Plasmodium falciparum protein kinase 6 (PK6, PF3D7_1337100) (UniProt Q8IDW1). Description: PfPK6 kinase inhibitors, biochemical, TCAMS library (AID 1159586). The settings on record: recombinant PfPK6, Kinase-Glo ATP depletion luminescence.
The target in assay [7] is Protein kinase 7 (PK7), Plasmodium falciparum 3D7 (PF3D7_0213400) (UniProt Q7YTF7). Description: inhibition of Plasmodium PK7 catalytic activity – biochemical, TCAMS antimalarial set, Kinase-Glo luminescence (AID 1159587). Particulars: recombinant PfPK7, Kinase-Glo ATP depletion luminescence.
In assay [8] the target is Calcium-dependent protein kinase 4 (Plasmodium falciparum (isolate 3D7)) (UniProt Q8IBS5). Description: PfCDPK4 kinase inhibitors, biochemical, TCAMS library (AID 1159588; cut-off not given, nearly all actives have IC50 up to about 0.91 µM). The settings on record: recombinant PfCDPK4, Kinase-Glo ATP depletion luminescence.

SMILES strings stand for the structures. Unmarked numbers belong to inactive results. For part of these data: Potency and affinity values are given separately. Active and inactive are the calls of the source. Unless noted, how the calls were made is not given here.

Calcium-dependent protein kinase 1 (Plasmodium falciparum (isolate 3D7)), sequence (P62344 whole entry, looked up): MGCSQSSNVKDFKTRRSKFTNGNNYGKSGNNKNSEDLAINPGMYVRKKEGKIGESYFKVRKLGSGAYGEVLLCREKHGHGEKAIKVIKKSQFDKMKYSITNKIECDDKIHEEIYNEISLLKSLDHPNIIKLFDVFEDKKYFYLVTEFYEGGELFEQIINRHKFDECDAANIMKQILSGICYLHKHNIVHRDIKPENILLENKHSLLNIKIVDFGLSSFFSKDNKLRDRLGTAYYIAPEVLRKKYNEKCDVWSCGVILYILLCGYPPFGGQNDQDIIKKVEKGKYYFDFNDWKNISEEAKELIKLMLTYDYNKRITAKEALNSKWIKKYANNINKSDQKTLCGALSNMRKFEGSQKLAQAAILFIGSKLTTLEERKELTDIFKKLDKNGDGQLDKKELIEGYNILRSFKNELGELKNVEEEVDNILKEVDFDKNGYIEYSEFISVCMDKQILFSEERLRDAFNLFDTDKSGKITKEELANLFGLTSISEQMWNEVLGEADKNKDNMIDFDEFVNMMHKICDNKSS
Protein kinase 7 (PK7), Plasmodium falciparum 3D7 (PF3D7_0213400), sequence (Q7YTF7 1-343): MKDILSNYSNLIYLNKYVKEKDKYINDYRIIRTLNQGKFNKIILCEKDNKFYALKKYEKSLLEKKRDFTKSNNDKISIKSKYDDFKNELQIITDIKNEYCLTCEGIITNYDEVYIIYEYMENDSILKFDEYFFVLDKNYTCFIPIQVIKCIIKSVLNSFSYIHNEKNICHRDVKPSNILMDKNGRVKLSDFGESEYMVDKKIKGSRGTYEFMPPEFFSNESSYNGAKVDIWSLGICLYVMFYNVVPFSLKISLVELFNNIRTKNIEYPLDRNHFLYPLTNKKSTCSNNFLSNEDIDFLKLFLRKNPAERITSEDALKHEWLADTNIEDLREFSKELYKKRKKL
Plasmodium falciparum protein kinase 6 (PK6, PF3D7_1337100), sequence (Q8IDW1 1-305): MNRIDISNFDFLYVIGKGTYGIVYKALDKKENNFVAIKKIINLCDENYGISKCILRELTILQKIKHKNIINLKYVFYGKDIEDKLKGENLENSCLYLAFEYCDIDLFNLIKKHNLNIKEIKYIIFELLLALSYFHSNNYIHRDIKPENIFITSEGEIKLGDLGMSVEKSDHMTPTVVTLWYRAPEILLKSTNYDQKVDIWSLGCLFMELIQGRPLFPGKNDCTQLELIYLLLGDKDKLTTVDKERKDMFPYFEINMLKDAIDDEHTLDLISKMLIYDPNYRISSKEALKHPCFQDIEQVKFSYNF
Calcium-dependent protein kinase 4 (Plasmodium falciparum (isolate 3D7)), sequence (Q8IBS5 whole entry, looked up): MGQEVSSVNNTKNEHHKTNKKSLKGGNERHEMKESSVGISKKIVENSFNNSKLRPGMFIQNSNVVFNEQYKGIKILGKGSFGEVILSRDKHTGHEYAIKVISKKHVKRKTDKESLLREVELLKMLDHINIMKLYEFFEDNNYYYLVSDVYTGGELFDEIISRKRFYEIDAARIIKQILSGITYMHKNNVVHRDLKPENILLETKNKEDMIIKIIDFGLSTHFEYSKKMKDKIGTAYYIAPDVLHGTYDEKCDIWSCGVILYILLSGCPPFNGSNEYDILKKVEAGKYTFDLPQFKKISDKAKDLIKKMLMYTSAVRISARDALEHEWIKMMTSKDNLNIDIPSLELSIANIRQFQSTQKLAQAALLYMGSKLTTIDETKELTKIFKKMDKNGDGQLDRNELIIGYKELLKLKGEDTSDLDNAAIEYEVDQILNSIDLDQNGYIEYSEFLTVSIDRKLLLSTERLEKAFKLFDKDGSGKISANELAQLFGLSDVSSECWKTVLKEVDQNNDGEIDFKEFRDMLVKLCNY
L-lactate dehydrogenase (Plasmodium falciparum (isolate CDC / Honduras)), sequence (Q27743 whole entry, looked up): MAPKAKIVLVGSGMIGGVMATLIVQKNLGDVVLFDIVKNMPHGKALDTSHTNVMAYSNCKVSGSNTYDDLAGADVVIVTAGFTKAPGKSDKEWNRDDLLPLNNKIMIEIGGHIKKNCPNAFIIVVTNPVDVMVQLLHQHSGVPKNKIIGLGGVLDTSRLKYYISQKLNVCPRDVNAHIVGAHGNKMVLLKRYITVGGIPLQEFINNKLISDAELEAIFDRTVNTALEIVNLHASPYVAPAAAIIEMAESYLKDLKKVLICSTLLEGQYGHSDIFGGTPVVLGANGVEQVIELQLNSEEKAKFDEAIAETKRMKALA

For orientation: inhibition means the relative decrease from the control value, in per cent. Turning to `O=C(NCCN1CCCC1)c1cccc(-c2ccc(-c3nc4ccccc4[nH]3)cc2)c1`, the results for the growth inhibition in assay [1] and in assay [4] were 36% and 100% (active), respectively. In addition, the inhibition in assay [2] is 20%; in assay [3] it was 0%. Moreover, the outcome in assay [5], in assay [6], in assay [7] and in assay [8] was inactive.
With `CC[C@H]1CN2CCc3c([nH]c4ccccc34)[C@@H]2C[C@@H]1CC1c2cc(OC)c(OC)cc2CCN1C` (stereo partly drawn), the growth inhibition in assay [1] is 45%; in assay [4], 85% (active). The inhibition in assay [2] is 31%; in assay [3], 5%. The result in assay [5], in assay [6], in assay [7] and in assay [8] was inactive.
Turning to `Cc1cc(-c2nc3ccc(CN4CCN(C)CC4)cc3[nH]2)nn1Cc1cc(Cl)ccc1OCc1ccccc1`, the values for the growth inhibition in assay [1] and in assay [4] were 52% (active) and 100% (active), respectively. In addition, the inhibition in assay [2] was 3%; in assay [3], 1%. The outcome in assay [5], in assay [6], in assay [7] and in assay [8] was inactive.
For `O=[N+]([O-])c1ccc2nccnc2c1`, the growth inhibition in assay [1] was 0%; in assay [4], 97% (active). For the same compound, the values for the inhibition in assay [2] and in assay [3] were -2% and -1%, respectively. In addition, the result in assay [5], in assay [6], in assay [7] and in assay [8] was inactive.
Regarding `COc1cccc(Nc2nc(Nc3cccc(C#N)c3)cc(-c3ccncc3)n2)c1`, the growth inhibition is 46% in assay [1] and 100% (active) in assay [4]. The inhibition was 28% in assay [2] and 1% in assay [3]. For the same compound, the result in assay [5], in assay [6], in assay [7] and in assay [8] was inactive.
In the case of `N#Cc1ccc2c(c1)CN(C1CCC(NC(=O)c3cc(-c4ccc(Cl)cc4)cs3)CC1)CCC2` (stereo not drawn), the growth inhibition in assay [1] is 99% (active); in assay [4] it was 101% (active). The inhibition in assay [2] is 36%; in assay [3], 0%. Besides, the result in assay [5], in assay [6], in assay [7] and in assay [8] was inactive.
As to `CN1CCN(CCCN(Cc2ccc(-c3cccc(CNC4CCCC4)c3)cc2)C(=O)Nc2ccccc2)CC1`, the growth inhibition in assay [1] is 76% (active); in assay [4], 92% (active). Further, the inhibition was 28% in assay [2] and -3% in assay [3]. Further, the result in assay [5], in assay [6], in assay [7] and in assay [8] was inactive.
With `Cc1cccc(NC(=O)c2ccc(C(=O)NC3CCN(CC4CCCCC4)CC3)cc2)c1`, the results for the growth inhibition in assay [1] and in assay [4] were 18% and 95% (active), respectively. The results for the inhibition in assay [2] and in assay [3] were 14% and -1%, respectively. The outcome in assay [5], in assay [6], in assay [7] and in assay [8] was inactive.
Take `O=C(NCc1cccc(F)c1)Nc1ccc(-c2cccc(-c3nc4ccc(F)cc4[nH]3)c2)cc1`: the results for the growth inhibition in assay [1] and in assay [4] were 2% and 88% (active), respectively. Moreover, the inhibition in assay [2] was 31%; in assay [3], 7%. In addition, the outcome in assay [5], in assay [6], in assay [7] and in assay [8] was inactive.
Take `CCN(CC)c1ccc2nc(N)nc(N)c2c1Cl`: the growth inhibition in assay [1] was 1%; in assay [4] it was 92% (active). For the same compound, the results for the inhibition in assay [2] and in assay [3] were 62% (active) and -5%, respectively. The outcome in assay [5], in assay [6], in assay [7] and in assay [8] was inactive.
Regarding `OCCNc1nc(Nc2ccc(Cl)cc2)nc2ccccc12`, the growth inhibition was 99% (active) in assay [1] and 102% (active) in assay [4]. The values for the inhibition in assay [2] and in assay [3] were 30% and -1%, respectively. Further, the outcome in assay [5], in assay [6], in assay [7] and in assay [8] was inactive.
As to `CCCN1CCN(CCCNc2c3ccccc3nc3ccccc23)CC1`, the growth inhibition in assay [1] was -1%; in assay [4] it was 99% (active). The inhibition is 36% in assay [2] and -7% in assay [3]. The outcome in assay [5], in assay [6], in assay [7] and in assay [8] was inactive.
Regarding `CCCN(CCC)C(=O)c1cc(C(=O)N[C@@H](Cc2ccccc2)[C@H](O)CNC2CC2)cc(N2CCCCS2(=O)=O)c1`, the growth inhibition in assay [1] is 98% (active); in assay [4], 100% (active). The results for the inhibition in assay [2] and in assay [3] were -3% and 0%, respectively. In addition, the outcome in assay [5], in assay [6], in assay [7] and in assay [8] was inactive.
For `CCNc1cc(C(=O)N[C@@H](Cc2ccccc2)[C@H](O)CNCCC(C)c2ccccc2)cc(N2CCCC2=O)c1` (stereo partly drawn), the growth inhibition in assay [1] is 95% (active); in assay [4], 99% (active). The figures for the inhibition in assay [2] and in assay [3] were 0% and 3%, respectively. For the same compound, the result in assay [5], in assay [6], in assay [7] and in assay [8] was inactive.
As for `Cc1cccc2[nH]c(-c3ccc(-c4ccc(CN5CCC(N)C5)cc4)s3)nc12` (stereo not drawn), the values for the growth inhibition in assay [1] and in assay [4] were 98% (active) and 100% (active), respectively. Moreover, the inhibition in assay [2] is 21%; in assay [3] it was -11%. The result in assay [5], in assay [6], in assay [7] and in assay [8] was inactive.
With `CCOC(=O)c1ccc(-c2cnc(N)c(-c3nc4c(C)cccc4[nH]3)c2)cc1`, the results for the growth inhibition in assay [1] and in assay [4] were 79% (active) and 102% (active), respectively. Besides, the inhibition in assay [2] was 43%; in assay [3], -4%. For the same compound, the outcome in assay [5], in assay [6], in assay [7] and in assay [8] was inactive.
For the compound `O=S(=O)(c1c(Cl)cc(Cl)cc1Cl)N1CCCCC(c2ccc(C(F)(F)F)cc2)=N1`, the growth inhibition in assay [1] is 99% (active); in assay [4], 98% (active). Besides, the inhibition in assay [2] was 6%; in assay [3] it was -5%. In addition, the outcome in assay [5], in assay [6], in assay [7] and in assay [8] was inactive.
Consider `CCc1c(C)nc(-n2nc(C)cc2NC(=O)CCc2ccccc2)[nH]c1=O`, for which the growth inhibition in assay [1] and in assay [4] was 97% (active) in each case. Also, the inhibition in assay [2] was 48%; in assay [3], -1%. Besides, the result in assay [5], in assay [6], in assay [7] and in assay [8] was inactive.
Regarding `Cc1cccc2[nH]c(-c3ccc(-c4ccc(NC(=O)Nc5ccc(Cl)c(Cl)c5)cc4)s3)nc12`, the growth inhibition in assay [1] and in assay [4] was 101% (active) each time. The inhibition in assay [2] is 100% (active); in assay [3] it was 0%. Besides, the result in assay [5], in assay [6], in assay [7] and in assay [8] was inactive.
Take `Cc1ccccc1C1CCN(C2CCC(NC(=O)/C=C/c3cccc(F)c3F)CC2)CC1` (stereo not drawn): the growth inhibition in assay [1] was 45%; in assay [4], 89% (active). Also, the values for the inhibition in assay [2] and in assay [3] were 57% (active) and -3%, respectively. In addition, the outcome in assay [5], in assay [6], in assay [7] and in assay [8] was inactive.
For `O=C(Cc1cnc[nH]1)Nc1ccc(-c2ccc(-c3nc4ccc(F)cc4[nH]3)cc2)cc1`, the growth inhibition in assay [1] is 91% (active); in assay [4] it was 100% (active). For the same compound, the inhibition in assay [2] is 39%; in assay [3], 0%. Besides, the outcome in assay [5], in assay [6], in assay [7] and in assay [8] was inactive.
